Experimental data published in ChEMBL document CHEMBL2218924, “A broad activity screen in support of a chemogenomic map for kinase signalling research and drug discovery” (Biochem J, 2013).

What was measured:
[1] = target: T1, Mitogen-activated protein kinase kinase kinase 5 (Homo sapiens) (UniProt Q99683); conditions: at 10 µM
T1 sequence (whole entry): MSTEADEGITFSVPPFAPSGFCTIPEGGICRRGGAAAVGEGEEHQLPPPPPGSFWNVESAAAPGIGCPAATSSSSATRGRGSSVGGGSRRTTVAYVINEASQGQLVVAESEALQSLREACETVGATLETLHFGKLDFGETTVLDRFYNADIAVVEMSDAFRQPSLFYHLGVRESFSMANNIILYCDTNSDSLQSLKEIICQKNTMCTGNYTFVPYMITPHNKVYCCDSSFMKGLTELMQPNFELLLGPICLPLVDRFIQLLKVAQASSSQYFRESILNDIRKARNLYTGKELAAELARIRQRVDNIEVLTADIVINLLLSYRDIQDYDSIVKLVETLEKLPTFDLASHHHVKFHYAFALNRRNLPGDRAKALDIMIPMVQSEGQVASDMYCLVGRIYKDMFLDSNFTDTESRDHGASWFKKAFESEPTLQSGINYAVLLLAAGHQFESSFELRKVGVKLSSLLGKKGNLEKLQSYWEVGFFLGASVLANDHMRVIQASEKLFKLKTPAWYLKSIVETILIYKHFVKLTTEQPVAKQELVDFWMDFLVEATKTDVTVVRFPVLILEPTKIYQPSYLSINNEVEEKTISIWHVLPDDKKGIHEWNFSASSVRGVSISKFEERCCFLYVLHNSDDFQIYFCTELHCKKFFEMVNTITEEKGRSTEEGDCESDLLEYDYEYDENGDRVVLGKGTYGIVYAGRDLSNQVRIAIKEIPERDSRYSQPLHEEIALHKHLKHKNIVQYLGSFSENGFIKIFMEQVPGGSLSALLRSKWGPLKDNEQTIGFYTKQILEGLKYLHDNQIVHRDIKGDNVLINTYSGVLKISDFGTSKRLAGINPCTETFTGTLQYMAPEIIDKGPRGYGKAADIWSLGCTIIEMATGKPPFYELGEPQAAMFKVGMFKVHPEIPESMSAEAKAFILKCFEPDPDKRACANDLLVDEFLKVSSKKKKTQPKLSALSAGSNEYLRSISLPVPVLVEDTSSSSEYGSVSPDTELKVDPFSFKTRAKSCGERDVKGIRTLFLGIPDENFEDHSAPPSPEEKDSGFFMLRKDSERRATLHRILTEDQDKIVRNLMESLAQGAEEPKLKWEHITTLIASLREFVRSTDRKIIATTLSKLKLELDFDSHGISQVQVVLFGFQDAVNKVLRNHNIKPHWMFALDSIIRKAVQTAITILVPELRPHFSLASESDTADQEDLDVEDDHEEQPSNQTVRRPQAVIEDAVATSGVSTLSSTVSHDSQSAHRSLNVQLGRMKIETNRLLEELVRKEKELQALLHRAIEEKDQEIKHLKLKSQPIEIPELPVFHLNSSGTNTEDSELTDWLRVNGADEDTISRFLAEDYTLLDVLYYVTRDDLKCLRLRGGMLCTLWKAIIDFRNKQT

[2] = target: Tyrosine-protein kinase ABL1 (Homo sapiens) (UniProt P00519); conditions: at 1 µM
Chain of Tyrosine-protein kinase ABL1 (Homo sapiens) (P00519 whole entry): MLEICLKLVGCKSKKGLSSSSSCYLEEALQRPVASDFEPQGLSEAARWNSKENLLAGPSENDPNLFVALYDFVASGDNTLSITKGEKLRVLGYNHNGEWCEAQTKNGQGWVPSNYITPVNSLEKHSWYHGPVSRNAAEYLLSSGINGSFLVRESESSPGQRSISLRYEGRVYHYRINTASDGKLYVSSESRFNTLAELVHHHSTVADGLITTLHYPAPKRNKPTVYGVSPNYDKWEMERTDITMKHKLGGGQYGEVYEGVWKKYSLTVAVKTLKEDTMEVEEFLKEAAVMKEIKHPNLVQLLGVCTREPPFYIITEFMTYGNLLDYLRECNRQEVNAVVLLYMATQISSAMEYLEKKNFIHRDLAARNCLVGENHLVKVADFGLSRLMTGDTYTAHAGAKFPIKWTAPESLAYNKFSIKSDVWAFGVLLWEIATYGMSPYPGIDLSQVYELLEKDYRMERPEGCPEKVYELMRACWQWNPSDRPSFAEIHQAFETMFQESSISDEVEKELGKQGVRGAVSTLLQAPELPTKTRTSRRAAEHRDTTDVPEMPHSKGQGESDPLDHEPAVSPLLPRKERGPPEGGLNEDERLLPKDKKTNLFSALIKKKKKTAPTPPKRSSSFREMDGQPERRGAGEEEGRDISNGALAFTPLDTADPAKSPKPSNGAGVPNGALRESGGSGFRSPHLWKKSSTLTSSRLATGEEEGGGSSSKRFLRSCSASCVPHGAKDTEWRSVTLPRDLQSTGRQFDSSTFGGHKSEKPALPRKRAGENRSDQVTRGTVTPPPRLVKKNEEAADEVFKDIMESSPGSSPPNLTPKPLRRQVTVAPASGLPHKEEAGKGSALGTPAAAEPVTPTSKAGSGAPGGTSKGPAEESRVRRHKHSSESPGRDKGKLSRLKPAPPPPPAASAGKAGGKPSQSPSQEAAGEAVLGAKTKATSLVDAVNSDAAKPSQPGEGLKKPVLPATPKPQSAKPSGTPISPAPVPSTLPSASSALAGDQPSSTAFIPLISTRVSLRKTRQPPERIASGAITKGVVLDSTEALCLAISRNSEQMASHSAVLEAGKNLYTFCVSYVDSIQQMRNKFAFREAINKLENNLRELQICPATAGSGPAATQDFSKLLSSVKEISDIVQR

[3] = target: Tyrosine-protein kinase ABL1 (Homo sapiens) (UniProt P00519); conditions: at 10 µM
[4] = target: Tyrosine-protein kinase ABL2 (Homo sapiens) (UniProt P42684); conditions: at 1 µM
Chain of Tyrosine-protein kinase ABL2 (Homo sapiens) (P42684 whole entry): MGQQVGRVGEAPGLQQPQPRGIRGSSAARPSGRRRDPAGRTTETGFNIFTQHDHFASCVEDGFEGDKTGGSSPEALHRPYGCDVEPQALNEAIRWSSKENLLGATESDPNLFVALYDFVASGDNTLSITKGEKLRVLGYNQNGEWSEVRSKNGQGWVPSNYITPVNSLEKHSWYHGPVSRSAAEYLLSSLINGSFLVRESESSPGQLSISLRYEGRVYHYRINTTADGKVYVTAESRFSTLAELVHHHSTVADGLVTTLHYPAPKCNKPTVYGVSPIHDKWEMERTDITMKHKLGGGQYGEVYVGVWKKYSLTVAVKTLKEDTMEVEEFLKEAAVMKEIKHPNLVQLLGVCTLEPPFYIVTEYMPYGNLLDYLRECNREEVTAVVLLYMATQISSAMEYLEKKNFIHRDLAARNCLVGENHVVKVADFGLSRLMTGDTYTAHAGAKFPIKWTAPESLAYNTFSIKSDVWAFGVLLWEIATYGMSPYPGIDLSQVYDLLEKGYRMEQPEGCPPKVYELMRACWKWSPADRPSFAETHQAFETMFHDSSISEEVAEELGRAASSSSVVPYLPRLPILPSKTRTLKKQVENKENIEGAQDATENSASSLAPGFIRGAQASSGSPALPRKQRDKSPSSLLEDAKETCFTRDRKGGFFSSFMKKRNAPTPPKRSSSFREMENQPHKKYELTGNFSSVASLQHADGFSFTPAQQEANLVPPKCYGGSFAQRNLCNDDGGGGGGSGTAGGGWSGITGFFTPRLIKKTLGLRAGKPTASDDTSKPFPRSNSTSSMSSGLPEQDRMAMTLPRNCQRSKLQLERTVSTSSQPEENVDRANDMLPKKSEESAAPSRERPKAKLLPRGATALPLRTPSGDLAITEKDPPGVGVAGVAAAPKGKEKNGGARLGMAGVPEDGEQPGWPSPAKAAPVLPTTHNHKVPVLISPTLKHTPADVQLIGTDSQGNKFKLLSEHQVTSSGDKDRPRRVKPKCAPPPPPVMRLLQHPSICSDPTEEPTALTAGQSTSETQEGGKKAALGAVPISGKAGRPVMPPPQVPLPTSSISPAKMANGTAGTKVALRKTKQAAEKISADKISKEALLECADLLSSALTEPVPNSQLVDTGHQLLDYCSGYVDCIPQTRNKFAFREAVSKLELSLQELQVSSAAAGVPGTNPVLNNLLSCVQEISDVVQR

[5] = target: Tyrosine-protein kinase ABL2 (Homo sapiens) (UniProt P42684); conditions: at 10 µM
[6] = target: T2, Aurora kinase A (Homo sapiens) (UniProt O14965); conditions: at 1 µM
T2 sequence (whole entry): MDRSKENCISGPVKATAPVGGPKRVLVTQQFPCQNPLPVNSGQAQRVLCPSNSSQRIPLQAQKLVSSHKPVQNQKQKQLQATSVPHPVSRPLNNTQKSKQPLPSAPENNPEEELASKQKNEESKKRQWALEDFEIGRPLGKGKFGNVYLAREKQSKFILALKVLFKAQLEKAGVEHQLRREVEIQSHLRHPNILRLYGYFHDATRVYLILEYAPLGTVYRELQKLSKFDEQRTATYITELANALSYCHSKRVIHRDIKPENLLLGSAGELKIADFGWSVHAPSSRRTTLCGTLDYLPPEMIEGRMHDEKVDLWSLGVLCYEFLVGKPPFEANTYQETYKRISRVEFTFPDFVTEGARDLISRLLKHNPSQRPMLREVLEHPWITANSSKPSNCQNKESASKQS

[7] = target: T2, Aurora kinase A (Homo sapiens); conditions: at 10 µM
[8] = target: Aurora kinase B (Homo sapiens) (UniProt Q96GD4); conditions: at 1 µM
Chain of Aurora kinase B (Homo sapiens) (Q96GD4 whole entry): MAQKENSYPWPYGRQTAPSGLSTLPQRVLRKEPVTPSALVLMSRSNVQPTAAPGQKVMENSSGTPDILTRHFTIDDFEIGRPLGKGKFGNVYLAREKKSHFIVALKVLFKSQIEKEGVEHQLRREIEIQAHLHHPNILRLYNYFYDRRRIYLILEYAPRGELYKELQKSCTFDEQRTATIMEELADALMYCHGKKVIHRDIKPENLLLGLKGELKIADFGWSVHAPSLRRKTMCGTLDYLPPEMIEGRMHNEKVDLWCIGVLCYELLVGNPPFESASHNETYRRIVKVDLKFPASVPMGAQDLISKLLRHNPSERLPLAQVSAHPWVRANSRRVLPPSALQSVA

[9] = target: Aurora kinase B (Homo sapiens) (UniProt Q96GD4); conditions: at 10 µM
[10] = target: T3, Aurora kinase C (Homo sapiens) (UniProt Q9UQB9); conditions: at 1 µM
T3 sequence (whole entry): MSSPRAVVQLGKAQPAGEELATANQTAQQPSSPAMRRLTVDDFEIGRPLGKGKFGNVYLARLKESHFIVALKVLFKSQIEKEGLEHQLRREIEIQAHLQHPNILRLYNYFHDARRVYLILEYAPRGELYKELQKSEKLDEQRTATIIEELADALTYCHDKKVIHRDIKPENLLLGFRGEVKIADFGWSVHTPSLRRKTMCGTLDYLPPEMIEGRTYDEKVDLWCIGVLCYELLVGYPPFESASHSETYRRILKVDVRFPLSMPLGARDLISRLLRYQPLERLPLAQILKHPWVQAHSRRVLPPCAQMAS

[11] = target: T3, Aurora kinase C (Homo sapiens); conditions: at 10 µM
[12] = target: Tyrosine-protein kinase receptor UFO (Homo sapiens) (UniProt P30530); conditions: at 1 µM
[13] = target: Tyrosine-protein kinase receptor UFO (Homo sapiens) (UniProt P30530); conditions: at 10 µM
[14] = target: Protein-tyrosine kinase 6 (Homo sapiens) (UniProt Q13882); conditions: at 1 µM
Chain of Protein-tyrosine kinase 6 (Homo sapiens) (Q13882 whole entry, looked up): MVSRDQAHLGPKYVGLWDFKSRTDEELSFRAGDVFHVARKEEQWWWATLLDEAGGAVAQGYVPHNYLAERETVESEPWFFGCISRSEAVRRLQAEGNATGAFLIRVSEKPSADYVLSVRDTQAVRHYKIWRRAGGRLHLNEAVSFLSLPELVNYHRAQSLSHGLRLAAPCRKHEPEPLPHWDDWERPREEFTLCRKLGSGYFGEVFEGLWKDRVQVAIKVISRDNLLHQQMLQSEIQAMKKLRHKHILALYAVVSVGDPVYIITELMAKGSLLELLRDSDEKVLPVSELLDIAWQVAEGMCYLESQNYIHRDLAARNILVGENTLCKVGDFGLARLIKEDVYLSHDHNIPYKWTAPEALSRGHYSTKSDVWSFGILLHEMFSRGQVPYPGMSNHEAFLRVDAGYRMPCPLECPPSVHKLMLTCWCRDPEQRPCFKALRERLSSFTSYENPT

[15] = target: Protein-tyrosine kinase 6 (Homo sapiens) (UniProt Q13882); conditions: at 10 µM
[16] = target: Tyrosine-protein kinase BTK (Homo sapiens) (UniProt Q06187); conditions: at 1 µM
Chain of Tyrosine-protein kinase BTK (Homo sapiens) (Q06187 whole entry): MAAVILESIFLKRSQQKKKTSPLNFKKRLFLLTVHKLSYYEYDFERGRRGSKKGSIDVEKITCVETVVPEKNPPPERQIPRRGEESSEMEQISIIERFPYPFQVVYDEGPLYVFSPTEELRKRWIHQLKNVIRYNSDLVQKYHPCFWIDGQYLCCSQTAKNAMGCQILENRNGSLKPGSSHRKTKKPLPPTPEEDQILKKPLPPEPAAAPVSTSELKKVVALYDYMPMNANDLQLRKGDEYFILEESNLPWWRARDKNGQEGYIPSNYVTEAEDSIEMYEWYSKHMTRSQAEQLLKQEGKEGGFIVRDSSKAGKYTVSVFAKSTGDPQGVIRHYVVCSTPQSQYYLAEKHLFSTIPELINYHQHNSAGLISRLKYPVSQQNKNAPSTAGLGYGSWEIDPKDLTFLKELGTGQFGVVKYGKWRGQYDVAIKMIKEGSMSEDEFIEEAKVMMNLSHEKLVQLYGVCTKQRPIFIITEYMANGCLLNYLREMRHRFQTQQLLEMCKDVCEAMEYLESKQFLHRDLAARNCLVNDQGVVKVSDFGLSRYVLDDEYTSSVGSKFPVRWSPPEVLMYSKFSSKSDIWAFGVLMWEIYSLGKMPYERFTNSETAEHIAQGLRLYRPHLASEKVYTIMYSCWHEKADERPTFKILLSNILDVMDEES

[17] = target: Tyrosine-protein kinase BTK (Homo sapiens) (UniProt Q06187); conditions: at 10 µM
[18] = target: Tyrosine-protein kinase Blk (Homo sapiens) (UniProt P51451); conditions: at 1 µM
Chain of Tyrosine-protein kinase Blk (Homo sapiens) (P51451 2-505 limits assumed): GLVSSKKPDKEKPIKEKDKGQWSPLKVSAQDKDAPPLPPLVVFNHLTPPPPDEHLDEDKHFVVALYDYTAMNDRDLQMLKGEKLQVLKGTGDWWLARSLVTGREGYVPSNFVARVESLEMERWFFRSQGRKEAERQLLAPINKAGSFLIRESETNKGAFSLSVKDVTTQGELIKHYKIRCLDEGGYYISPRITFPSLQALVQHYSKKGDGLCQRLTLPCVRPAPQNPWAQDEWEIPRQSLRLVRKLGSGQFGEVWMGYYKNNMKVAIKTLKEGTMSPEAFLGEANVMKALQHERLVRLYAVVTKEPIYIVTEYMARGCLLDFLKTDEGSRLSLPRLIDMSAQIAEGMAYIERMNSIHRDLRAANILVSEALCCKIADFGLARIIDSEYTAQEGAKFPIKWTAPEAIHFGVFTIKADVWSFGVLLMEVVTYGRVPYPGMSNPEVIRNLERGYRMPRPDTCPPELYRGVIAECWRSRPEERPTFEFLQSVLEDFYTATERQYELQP

[19] = target: Tyrosine-protein kinase Blk (Homo sapiens) (UniProt P51451); conditions: at 10 µM
[20] = target: T4, Protein kinase C zeta type (Homo sapiens) (UniProt Q05513); conditions: at 1 µM
T4 sequence (whole entry): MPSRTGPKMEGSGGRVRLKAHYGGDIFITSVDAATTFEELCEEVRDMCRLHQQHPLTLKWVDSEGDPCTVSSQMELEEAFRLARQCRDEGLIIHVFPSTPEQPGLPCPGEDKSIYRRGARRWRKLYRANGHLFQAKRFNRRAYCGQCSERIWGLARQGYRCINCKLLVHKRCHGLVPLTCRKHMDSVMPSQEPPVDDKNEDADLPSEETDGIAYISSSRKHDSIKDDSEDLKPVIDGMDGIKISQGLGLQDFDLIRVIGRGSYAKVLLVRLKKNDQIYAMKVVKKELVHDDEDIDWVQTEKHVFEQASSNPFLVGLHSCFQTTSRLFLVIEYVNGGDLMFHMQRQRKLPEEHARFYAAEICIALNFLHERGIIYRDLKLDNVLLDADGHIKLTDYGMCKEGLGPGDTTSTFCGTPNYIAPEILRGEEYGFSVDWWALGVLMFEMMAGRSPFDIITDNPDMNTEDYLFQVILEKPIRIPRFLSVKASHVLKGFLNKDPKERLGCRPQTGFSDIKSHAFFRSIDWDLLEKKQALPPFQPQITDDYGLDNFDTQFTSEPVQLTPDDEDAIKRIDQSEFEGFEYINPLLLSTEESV

Structure (SMILES) | residual activity [1] [%] | residual activity [2] [%] | residual activity [3] [%] | residual activity [4] [%] | residual activity [5] [%] | residual activity [6] [%] | residual activity [7] [%] | residual activity [8] [%] | residual activity [9] [%] | residual activity [10] [%] | residual activity [11] [%] | residual activity [12] [%] | residual activity [13] [%] | residual activity [14] [%] | residual activity [15] [%] | residual activity [16] [%] | residual activity [17] [%] | residual activity [18] [%] | residual activity [19] [%] | residual activity [20]
CCn1cnc2c(Nc3cccc(Cl)c3)nc(N[C@@H]3CCCC[C@@H]3N)nc21 | 89 | 95 | 40 | 62 | 13 | 85 | 68 | 21 | 1 | 22 | 3 | 78 | 21 | 94 | 34 | 71 | 9 | 14 | 2 | 
O=[N+]([O-])/C=C/c1ccc2c(c1)OCO2 | 90 | 96 | 86 | 104 | 92 | 99 | 109 | 108 | 90 | 102 | 77 | 69 | 81 | 113 | 105 | 96 | 102 | 120 | 96 | 93% (inactive)
N/C(=N\[N+](=O)[O-])N/N=C\c1ccc(-c2cccc([N+](=O)[O-])c2)o1 | 86 |  |  | 96 | 83 |  |  | 80 | 53 | 97 | 88 | 94 | 93 | 97 | 96 |  |  | 98 | 89 | 
COC(=O)[C@@]1(O)C[C@H]2O[C@]1(C)n1c3ccccc3c3c4c(c5c6ccccc6n2c5c31)C(=O)NC4 | 0 | 80 | 51 | 79 | 35 | 2 | -1 | 0 | 0 | 2 | 1 | 4 | -3 | 19 | 1 | -1 | -1 | 1 | 0 | 52% (inactive)
